# Bioassay records from PubChem BioAssay.
# An excerpt weighted towards active compounds, which were near 19% of everything screened.
# IL1B secr inh = inflammasome signaling inhibition, IL-1 beta readout; THP-1 LPS/ATP IL-1B secretion, AlphaLISA, 16 h; stronger effect = lower value; activity change, % at 57.5 µM; actives 4.7% (n = 360,000); AID 743279; in the data active means activity change below about -50%; inconclusive means mostly about -30% to -49%
#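 THP-1 cells pretreated 1 hr with compounds (up to 57.5 uM final), then stimulated with LPS (250 ng/mL final) plus ATP (1.25 mM final); secreted IL-1B measured by AlphaLISA after 16 hr, decreased signal indicating inhibition.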
# HT1080NT lethal = kills 2HG-producing HT-1080-NT fibrosarcoma cells | actives 1.6% (n = 360,000) | AID 686970 | HT-1080-NT fibrosarcoma viability, CellTiter-Glo ATP luminescence, 48 h | Potency, µM (doses to about 46.1 µM), hits mostly cytotoxic;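 further: NT is the 2HG producing partner of a matched IDH1 knockdown line; nearly all actives have a fitted effect of over 55% in size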
#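 Viability by CellTiter-Glo luminescence after 48 h compound exposure at 37C of HT-1080-NT cells (750/well, RPMI, 5% FBS). % activity scaled between DMSO wells and medium-only wells, then curve-fitted and categorized by curve class.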
# DT40 TDP1 no CPT = qHTS for Inhibitors of human tyrosyl-DNA phosphodiesterase 1 (TDP1): qHTS in cells in absence of CPT; DT40 Tdp1-/- hTDP1 cells, no CPT, ATP luminescence, 48 h; Potency, µM (doses to about 46.2 µM), usual class: inhibitors; actives 15% (n = 420,000); further: nearly all actives have a fitted effect of over 55% in size
#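 DT40 Tdp1-/-;hTDP1 cells, no CPT (DMSO vehicle only), 400 cells/well; compounds pin-transferred; ≥48 hr, 37 °C; CellTiter-Glo 30 min RT dark, luminescence read.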
# DT40 TDP1 CPT = growth inhibition of DT40 Tdp1-/-;hTDP1 cells with camptothecin (screen for TDP1 inhibitors); chicken DT40 Tdp1-/-;hTDP1 cells + 20 nM CPT, ATP luminescence, 48 h; Potency, µM (doses to about 46.2 µM), usual class: inhibitors; actives 12% (n = 420,000); AID 686979; further: nearly all actives have a fitted effect of over 55% in size
#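 Cell growth measured by CellTiter-Glo luminescence after a minimum 48 h, 37 C compound exposure with 20 nM CPT in Tdp1-knockout DT40 cells stably expressing hTDP1, seeded 400/well; qHTS titration format.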
# HT1080 IDH1KD tx = toxicity to HT-1080 IDH1 knockdown cells (counter line); HT-1080 IDH1 knockdown viability, ATP luminescence, 48 h; Potency, µM (top dose mostly 46.1 µM), most hits filed as cytotoxic; actives 2% (n = 360,000); AID 686971
#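 Assay cells: HT-1080 with IDH1 knockdown, 750 per well, RPMI/5% FBS. Exposure: 48 h at 37 °C following 2 h pre-incubation. Read: CellTiter-Glo luminescence; fitted concentration-response, curve class assigned.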
# ELG1 repair inh = blocks ELG1-dependent DNA repair in HEK293T cells; Potency, µM (titrated, usually from 46.1 µM), hits mostly inhibitors; actives 2.3% (n = 330,000); HEK293T ELG1-luciferase reporter, luminescence, 16 h; DNA damage induced by 5-fluorouridine; further: nearly all actives have a fitted effect of over 55% in size
#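 Step one: seed 2,000 cells per well. Step two: pin-transfer compound or DMSO alongside 5-fluorouridine. Step three: incubate 16 hr, 37 °C, 5% CO2. Step four: add ONE-Glo, wait 30 min, read luminescence.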
# A number is an active result; n = inactive; u = inconclusive; x = no result given; [ ] = another dose, or the depositor's remark. Unless noted, the call rests on the fitted dose curve; in most records, active means well fitted curve in the direction sought with a large enough effect; inconclusive means small, poorly fitted or top-dose-only effect, or another doubt; inactive means no such curve, though single readings can be large; an effect the other way counts as inactive or inconclusive.
SMILES,IL1B secr inh,HT1080NT lethal,DT40 TDP1 no CPT,DT40 TDP1 CPT,HT1080 IDH1KD tx,ELG1 repair inh
CSc1nc(N)c(C(=O)NC2CCCCC2)s1,n,n,u,n,n,u
CCN1CCN(c2ccc(NC(=O)COc3ccc([N+](=O)[O-])cc3)cc2)CC1,n,n,u,u,n,n
COCCNC(=S)N1CCN(c2nc(-c3ccc(Cl)cc3)cs2)CC1,n,u,u,n,n,n
Cc1cccc(OCCC(=O)Nc2ccc(F)c(Cl)c2)c1,-84,n,n,n,n,n
O=C1C=C(c2ccc(Oc3ccccc3)cc2)C[C@@H](c2ccc(F)cc2)C1,u,n,u,18.4µM,n,n
COc1ccc(NC(=O)CN2CCC(C)CC2)c([N+](=O)[O-])c1,u,n,8.2µM,8.2µM,n,n
CCOc1ccc(C(=O)NCc2ccccc2)cc1Br,n,n,n,n,n,n
Cn1nc(C(=O)Nc2ccc(-n3cnnn3)cc2)c2ccccc2c1=O,u,n,n,n,n,u
O=S(=O)(c1ccc2c(c1)OCCO2)N1CCN(c2nc(-c3cccs3)nc3ccccc23)CC1,x,n,u,u,n,x
Cc1nn(C)c(C(=O)Nc2ccn(Cc3c(F)c(F)cc(F)c3F)n2)c1[N+](=O)[O-],n,n,u,n,n,n
CCN(CC(=O)Nc1cccc(OC)c1)C(=O)C1CC(=O)N(Cc2ccccc2Cl)C1 (stereo unspecified),n,n,n,n,n,x
Cc1ccc(C(=O)c2ccccc2C(=O)OCC(=O)N2CC(C)CC(C)C2)cc1 (stereo unspecified),u,n[9.24 µM],u,u,n,18µM
CC1(C(=O)O)CCN1C(=O)c1cccc(OC(F)(F)F)c1 (stereo unspecified),n,n,n,n,n,x
COc1ccc(CNCCC(c2ccc(C)cc2)c2ccco2)cc1 (stereo unspecified),x,x,7.3µM,12µM,x,x
Cn1c(/C=C/c2ccc(Cl)cc2)c([N+](=O)[O-])c(=O)n(C)c1=O,-100,u,21µM,u,u,u
COc1ccccc1-n1c(CCC(=O)O)ccc1-c1ccccc1,n,n,n,n,n,n
Cc1cccc(NC(=O)COC(=O)c2ccccc2SCC(=O)N2CCCC2)c1,n,n,n,n,n,n
CC(C)OCCCNC(=O)c1ccc(CSc2nc3cccnc3n2Cc2ccccc2)cc1,x,x,23µM,u,x,x
CCc1nn(CC(=O)Nc2c(C)cc(C)cc2C)c(=O)c2cc3sccc3n12,x,x,n,n,x,x
Cc1cc(NC(=O)C2CCCN(S(=O)(=O)c3ccc(Br)s3)C2)ccc1Br (stereo unspecified),x,x,13µM,u,x,x
C/C(CC(=O)Nc1ccc(N(C)C)cc1)=N\NC(=O)c1ccccc1O,n,20.6µM,n,n,u,u
CCNC(=S)N/N=C/c1cn(Cc2ccccc2F)c2ccccc12,n,n,5.8µM,6.5µM,n,n
CCOC(=O)C(=O)Nc1c(C(=O)Nc2cccc(F)c2)oc2ccccc12,x,x,n,n,x,x
Nc1ncnc2c1ncn2[C@@H]1O[C@H](COP(=O)(O)OP(=O)(O)O)[C@@H](O)[C@H]1O,x,x,n,n,x,x
COC(=O)C1=C(C)N=C2SCCC(=O)N2C1/C=C/c1ccccc1 (stereo unspecified),n,n,n,n,n,n
SMILES,IL1B secr inh,HT1080NT lethal,DT40 TDP1 no CPT,DT40 TDP1 CPT,HT1080 IDH1KD tx,ELG1 repair inh
O=C(Nc1nnc(-c2cccnc2)o1)c1cccc(Cl)c1,n,n,16µM,23µM,n,16µM
Cc1ccc(C(=O)n2c(-c3ccccc3)cnc2SCC(=O)Nc2ccc(C)cc2C)cc1,n,n,26µM,u,n,u
CCCCCCn1c(=O)n2n(c1=O)[C@@H]1CN(S(=O)(=O)c3ccc(C)cc3)C[C@]1(O)[C@@H](OC(=O)NC1CC1)C2,n,n,16.4µM,u,n,x
Cn1c2ccccc2c(=O)c2c(=O)n(Cc3ccccc3)c(-c3ccc(F)cc3)nc21,n,n,n,n,n,n
Cn1c(SCC(=O)NCc2ccccc2)nc2ccccc21,n,n,n,n,n,n
COc1ccc(Cn2c(=O)[nH]c3cc(C(=O)N4CCN(c5ccc(C(C)=O)cc5)CC4)ccc3c2=O)cc1,n,n,15µM,u,n,u
CCn1c(=NC(=O)CSC(C)=O)sc2cc(F)ccc21,n,n,18µM,u,n,x
Cc1ccc(OCC(COCc2ccccc2)NC(C)C)cc1 (stereo unspecified),u,n,18.4µM,u,n,x
Cc1cc(NC(=O)CSc2nc3c(C)cccc3cc2C#N)no1,n,n,15µM,u,u,n
O=C(CN1CCNCC1)NC1CCCCC1,x,x,n,n,x,x
COc1ccc(-c2csc3ncnc(Nc4ccc(OC)cc4OC)c23)cc1,x,x,u,4.1µM,x,x
CC(=O)c1cccc(NC(=O)c2cc(-c3ccco3)nc3ccccc23)c1,n,n,18µM,13µM,n,u
COc1ccc(CNC(=O)C(=O)NCC(c2cccnc2)N2CCN(c3ccccc3)CC2)cc1 (stereo unspecified),x,x,13µM,16.4µM,x,x
COc1cc(OC)cc(-c2cc3nc(C)c(CCC(=O)NC(C)CCc4ccco4)c(C)n3n2)c1 (stereo unspecified),n,n,16µM,u,n,13µM
COc1cccc(-c2nnn(CC(=O)N(C3CCCCC3)C3CCS(=O)(=O)C3)n2)c1 (stereo unspecified),n,n,n,n,n,x
CCOc1cc(/C=N/NC(=O)c2cccc([N+](=O)[O-])c2)ccc1OS(=O)(=O)c1ccccc1,n,u,18µM,u,u,u
COc1ccc(-c2csc(C(C)(O)c3cccc(OC)c3)n2)cc1 (stereo unspecified),n,n,u,16µM,u,x
COc1cccc(C2C(C(=O)Nc3ccccc3OC)=C(C)Nc3nc(-c4ccco4)nn32)c1 (stereo unspecified),x,x,18.4µM,u,x,x
COc1cccc(NC(=O)Cn2c(=O)n(Cc3ccc(C(=O)NCc4ccc(C)cc4)cc3)c(=O)c3ccccc32)c1,x,x,n,n,x,x
O=C(c1cccs1)N1CCCC1,n,n,n,n,n,n
COc1ccc(CN2CCCCCC2)cc1Br,n,n,n,n,n,n
O=C(c1ccncc1)N1CCC2(CCCN(c3ncccn3)C2)CC1,x,x,n,n,x,x
COCC1CCCN(Cc2ccc3c(c2)CN(C(=O)c2ccc(OC)nc2OC)CCO3)C1 (stereo unspecified),x,x,n,n[9.04 µM],x,x
COc1ccc(N(C(=O)c2snc(C(N)=O)c2N)C(C(=O)NC2CCCC2)c2ccc(F)cc2)c(OC)c1 (stereo unspecified),n,n,u,n,n,n
Cc1nc(N)sc1C(=O)N/N=C/c1c[nH]c2ccccc12,-55,u,u,u,n[9.24 µM],u
COc1ccc(CC(=O)Nc2c(C(=O)N3CCN(c4ccccc4F)CC3)oc3ccccc23)cc1OC,x,x,13µM,10µM,x,x
Cc1ccc(C2c3c(-c4cc(C)ccc4O)n[nH]c3C(=O)N2Cc2ccco2)cc1 (stereo unspecified),x,x,u,23µM,x,x
